# From PubChem
# DT40 TDP1 no CPT – qHTS for Inhibitors of human tyrosyl-DNA phosphodiesterase 1 (TDP1): qHTS in cells in absence of CPT. DT40 Tdp1-/- hTDP1 cells, no CPT, ATP luminescence, 48 h. Potency, µM (series often up to 46.2 µM), for inactives: at the highest dose activity change, negative = growth inhibition, usual class: inhibitors. 420,000 tested, 15% active. AID 686978, 2013; further: potency means the concentration at half of the fitted maximal effect; on the % scale 0 is the no-effect control and ±100 the full control effect; nearly all actives have a fitted effect of over 55% in size
#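 Stably hTDP1-transfected Tdp1-null chicken DT40 cells were treated with library compounds minus camptothecin and grown for at least 48 hr at 37 °C, after which cellular ATP was quantified by luminescence.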
# IL1B secr inh – inflammasome signaling inhibition, IL-1 beta readout. THP-1 LPS/ATP IL-1B secretion, AlphaLISA, 16 h; stronger effect = lower value. 360,000 tested, 4.7% active. activity change, % at 57.5 µM; in the data active means activity change below about -50%; inconclusive means mostly about -30% to -49%; further: on the % scale 0 is the no-effect control and ±100 the full control effect
#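 THP-1 cells pretreated 1 hr with compounds (up to 57.5 uM final), then stimulated with LPS (250 ng/mL final) plus ATP (1.25 mM final); secreted IL-1B measured by AlphaLISA after 16 hr, decreased signal indicating inhibition.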
# SW480 rereplic – induces DNA re-replication in SW480 colon adenocarcinoma cells; Potency, µM (highest dose often 46.1 µM), inactives show top-dose re-replication activation, usual class: activators; SW480 DNA re-replication, Hoechst DNA content imaging, 48 h; AID 624297; 340,000 tested, 1.8% active; further: potency means the concentration at half of the fitted maximal effect; % of control where 0% means no effect; nearly all actives have a fitted effect of over 55% in size
#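 Image-based DNA-content assay: after two days of treatment, nuclei were labelled with the DNA dye Hoechst and imaged, and hits were compounds raising the count of nuclei showing high fluorescence intensity.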
# BCR signal inh – chronic active BCR signaling inhibition | ABC-DLBCL IkBa-CBG/CBR reporter, luminescence ratio, 4 h | Potency, µM (series often up to 46.1 µM), inactives show at the highest dose activity change, negative = inhibition, actives largely listed as inhibitors | 340,000 tested, 0.05% active | AID 493014; active means well fitted inhibition curve with a large enough effect in the signal ratio, with a control signal flat, not every such curve was filed as active; inconclusive means small, poorly fitted or top-dose-only effect, or effect the other way, or a change in a side signal; the % refers to the signal ratio;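 further: potency means the concentration at half of the fitted maximal effect; plate controls were basal doxycycline-induced cells for no effect and cells given 10 µM MG132 for full effect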
#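 Cell line TMD8 (human ABC DLBCL), stably expressing tet-inducible CBG68-IkBa fusion and CBR; IMDM/0.5% FBS; cpd up to 46 uM; dox induction, 4 h, 37C/5% CO2; dual luminescence; green/red ratio; MG132 control.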
# MCF10A rerep – DNA re-replication induction in MCF 10a cells. MCF 10A DNA re-replication, Hoechst nuclear intensity, 48 h. Potency, µM (top dose mostly 46.1 µM), inactives show at the top dose activity, positive = re-replication, usual class: activators. 350,000 tested, 2.9% active. AID 624296; further: potency means the concentration at half of the fitted maximal effect; % of control where 0% means no effect; nearly all actives have a fitted effect of over 50% in size
# TDP1 cell CPT – DT40-hTDP1 cell growth loss with CPT | chicken DT40 Tdp1-/-;hTDP1 cells + 20 nM CPT, ATP luminescence, 48 h | Potency, µM (series often up to 46.2 µM), without a hit: at the highest dose activity change, negative = growth inhibition, hits mostly inhibitors | 420,000 tested, 12% active | AID 686979; further: potency means the concentration at half of the fitted maximal effect; on the % scale 0 is the no-effect control and ±100 the full control effect; nearly all actives have a fitted effect of over 55% in size
#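 Chicken DT40 Tdp1-/- cells stably complemented with human TDP1 were seeded at 400 cells/well in medium containing 20 nM camptothecin, exposed to pin-transferred compounds, and grown at 37 °C for at least 48 hr. Viability was read as ATP luminescence.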
# * hit, by the source's call; u = inconclusive; x = no result given; [ ] = another dose, or the depositor's remark. Hits are enriched below; roughly 19% of the tested compounds scored in any of these assays. Unless noted, the call rests on the fitted dose curve; in most records, active means well fitted curve in the direction sought with a large enough effect; inconclusive means small, poorly fitted or top-dose-only effect, or another doubt; inactive means no such curve, though single readings can be large; an effect the other way counts as inactive or inconclusive.
SMILES,DT40 TDP1 no CPT,IL1B secr inh,SW480 rereplic,BCR signal inh,MCF10A rerep,TDP1 cell CPT
CC(C)N(C(=O)CSc1ccc(S(=O)(=O)N2CCCCC2)cn1)c1ccccc1,15µM*,-25,-10%,3%,5.8µM*,u
CC(C)c1ccc(S(=O)(=O)/N=C2/C=CC(=O)c3ccccc32)cc1,x,x,x,1%,x,x
COc1ccccc1C(=O)Nc1nc2ccc(S(C)(=O)=O)cc2s1,u,10,-3%,u,u,u
OCCNc1cc(Cl)ncn1,16%,10,-13%,u,-7%,1%
COc1ccc(N2CCN(C(=O)c3cn(CC4CCCCC4)nn3)CC2)cc1,u,-2,2%,-1%,-20%,u
O=S(=O)(Nc1ccc(S(=O)(=O)N2CCCC2)cc1)c1ccccc1Br,0%,14,1%,0%,11%,-6%
Cc1cccc(C)c1NC(=O)C1(C)CCC(=O)N1C1CC1 (centres undefined),8%,-13,x,x,x,-2%
O=C(Nc1ccccc1F)N(CCCN1CCOCC1)Cc1cc2cc3c(cc2[nH]c1=O)OCCO3,16µM*,u,1%[9.22 µM],u,13%,16µM*
CN(C)CCN(C(=O)c1cc(Cl)sc1Cl)c1nc2ccc(F)cc2s1,-20%,5,-5%,-2%,-1%,-10%
COC(=O)c1ccccc1S(=O)(=O)NNC(=O)c1nn(C)c(=O)c2ccccc12,0%,-11,-1%,1%,1%,3%
Cc1cc(Br)ccc1NC(=O)CN(C)C(=O)COc1cccc2c1OC(C)(C)C2,-21%,-8,2%,u,11%,-18%
CCCn1c(SCC(=O)N2CCN(c3ccc(OC)cc3)CC2)nc2c1c(=O)n(C)c(=O)n2C,16µM*,57,-3%,0%,u,18µM*
Cc1ccc(S(=O)(=O)c2nc(S(=O)(=O)c3ccccc3)sc2NCCCOC(C)C)cc1,12µM*,x,x,x,x,u
CCc1ccc(NC(=O)c2cc(S(=O)(=O)NC3CCCC3)ccc2F)cc1,16µM*,x,x,u,x,13µM*
COc1ccc2c(C)cc(=O)oc2c1,-8%,-19,u,x,-3%,3%
CN(C(=O)c1cccc(NC(=O)Cc2ccc(NC(=O)C3CCN(C(=O)CCc4ccccc4)CC3)cc2)c1)C1CCC1,13µM*,-17,-27%,x,-21%,13µM*
Cc1cc(/C([O-])=C(/C(=S)Nc2ccc(F)cc2)[n+]2ccccc2)c(C)n1Cc1ccccc1Cl,23µM*,3,-12%,u,u,21µM*
COC(=O)[C@]12CCCCC=C1N(Cc1ccccc1)C(=O)[C@H](CC(=O)N1CCC(c3ccccc3)CC1)C2,u,-18,x,x,x,u
Cc1ccc(NC(=O)C2CCCN(c3cnccn3)C2)cc1Cl (centres undefined),23µM*,x,x,x,x,u
COc1ccc(C)cc1NC(=O)CCN1CCN(C/C=C/c2ccccc2)CC1,u,-2,12%,-1%,26%,u
COc1cccc(CNC(=O)C2CCCN(S(=O)(=O)c3cn(C)cn3)C2)c1 (centres undefined),-11%,x,x,x,x,-2%
